# Data published in PubChem BioAssay (NCATS).
# Inconclusive results are not listed. Activity calls are given as the source filed them. Calls follow the shape of the dose curve; as a rule, active = well fitted cell-killing curve with a large enough effect; inconclusive = small, poorly fitted or top-dose-only effect, or effect the other way; inactive = no such curve, though single readings can be large or run the other way.
# Experiment: Quantitative High-Throughput drug screen in 47 multiple myeloma cell lines against the NCATS MIPE library collection: VP6_DJ cell viability assay (AID 1919867); also: nearly all actives have a fitted effect of over 40% in size;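 as to viability (% of DMSO): 100% = DMSO-only wells and 0% = wells with media alone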
# Settings: ATP luminescence, 48 h; series mostly up to 45.8 µM; viability (% of DMSO): at the top concentration
# Summary of the method: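 ATP-based luminescence (CellTiter-Glo, 5 min RT incubation) quantified surviving cells following two days' treatment with MIPE 4.0 agents at 37 °C, 5% CO2.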
# Potency is read from the fitted curve at half-maximal effect.
Structure (SMILES),viability (% of DMSO),Potency
CC(=Cc1csc(C)n1)[C@@H]1C[C@H]2O[C@]2(C)CCC[C@H](C)[C@@H](O)[C@@H](C)C(=O)C(C)(C)[C@@H](O)CC(=O)O1,72.9% (inactive),–
O=c1cccc2n1CC1CNC[C@H]2C1,–,13.2 µM (active)
Cc1c(N)nc([C@H](CC(N)=O)NC[C@@H](N)C(N)=O)nc1C(=O)N[C@H](C(=O)N[C@@H](C)[C@H](O)[C@@H](C)C(=O)N[C@@H](C(=O)NCCc1nc(-c2nc(C(=O)NCCC[S+](C)C)cs2)cs1)[C@@H](C)O)C(O[C@H]1O[C@H](CO)[C@H](O)[C@@H](O)[C@@H]1O[C@H]1O[C@H](CO)[C@@H](O)[C@H](OC(N)=O)[C@H]1O)c1cnc[nH]1 (stereo partly drawn),–,16.6 µM (active)
CC(C)(O)C(=O)Nc1ccc([N+](=O)[O-])c(C(F)(F)F)c1,–,8.33 µM (active)
CCOC(=O)c1cncn1[C@H](C)c1ccccc1,120% (inactive),–
CC(O)=C(C#N)C(=O)Nc1cc(Br)ccc1Br,–,2.96 µM (active)
CCN(CC)C(=O)c1ccc(C2=CC3(CCNCC3)Oc3cccc(O)c32)cc1,128% (inactive),–
C#CC1(O)CCC2C3CCC4=CC(=O)CCC4(C)C3CCC21C (stereo not drawn),96.1% (inactive),–
COc1ccc2c(c1)CN(C)CC2c1ccc(Cl)c(Cl)c1 (stereo not drawn),–,14.8 µM (active)
CN(C)NC(=O)CCC(=O)O,–,16.6 µM (active)
CCOC(=O)c1c(C(C#N)=CN)c2ccc(Cl)c(Cl)c2n1C,79.9% (inactive),–
O=C(Oc1ccc([N+](=O)[O-])cc1)N1CCC(C(O)(c2ccc3c(c2)OCO3)c2ccc3c(c2)OCO3)CC1,77.1% (inactive),–
CN(C)[C@@H]1C(=O)C(C(N)=O)=C(O)[C@@]2(O)C(=O)C3=C(O)c4c(O)cccc4[C@@](C)(O)[C@H]3[C@H](O)[C@@H]12,–,23.5 µM (active)
